Source: PubChem BioAssay AID1044 (The Scripps Research Institute Molecular Screening Center, 2008)
Hit rate of the full screen: of about 16,000 compounds, about 240 (1.5%) were called active. Many of the other results were omitted from the sample, so actives are more common in it than they were. A number with no mark means an inactive call. Cut-off read from the data, not from the text of the source: active = activation above about 80%; inactive = the rest.

Each molecule was assayed against Sphingosine 1-phosphate receptor 1 (Homo sapiens) (UniProt P21453) (assay: S1P1 (human) receptor agonism (AID 1044)). Conditions: S1P1 agonist cell-based reporter assay; at 4.5 µM; stronger effect = higher value.
Sphingosine 1-phosphate receptor 1 (Homo sapiens), sequence (P21453 whole entry, looked up): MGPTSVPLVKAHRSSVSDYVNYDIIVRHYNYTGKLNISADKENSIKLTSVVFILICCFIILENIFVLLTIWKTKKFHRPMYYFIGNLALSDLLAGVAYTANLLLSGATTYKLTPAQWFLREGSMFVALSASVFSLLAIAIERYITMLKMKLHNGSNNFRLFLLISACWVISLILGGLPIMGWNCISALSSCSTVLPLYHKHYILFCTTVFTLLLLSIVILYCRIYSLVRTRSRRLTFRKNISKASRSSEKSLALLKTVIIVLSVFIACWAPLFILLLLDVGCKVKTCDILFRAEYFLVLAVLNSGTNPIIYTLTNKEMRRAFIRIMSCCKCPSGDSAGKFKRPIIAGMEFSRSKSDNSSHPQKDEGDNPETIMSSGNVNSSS

Compound | activation
O=C(O)CSC(SCC(=O)O)c1ccc2c(c1)OCO2 | -4.07%
COc1cc(NC(=O)COc2cc(Cl)c(Cl)cc2Cl)cc(OC)c1OC | 22.5%
COc1cccc(C(=O)c2sc3nsc(SCc4ccc(F)cc4)c3c2N)c1 | 50.7%
COc1c(Br)cc(C#N)cc1Br | -9.06%
OC(CN1CCN(c2ccc(C(F)(F)F)cn2)CC1)c1ccc2c(c1)OCCO2 (stereo not drawn) | 4.19%
CC1CC(NC(=O)/C(C#N)=C/c2ccc[nH]2)CC(C)(C)C1 (stereo not drawn) | -5.85%
Cc1nc(C(F)(F)F)ccc1C(=O)NCCNc1ncccc1C(F)(F)F | 3.52%
O=[N+]([O-])c1ccc(-c2nnnn2Cc2c(Cl)cccc2Cl)cc1 | 38.8%
NNC(=O)c1csc(COc2ccc(C3SCCS3)cc2)n1 | 83% (active)
Cn1cc(Br)c(-c2ccc(NC(=O)Nc3ccc(Cl)cc3)cc2)n1 | 48.5%
O=C1NC(=O)c2cc([N+](=O)[O-])c(Sc3c(Cl)cccc3Cl)cc21 | 16.5%
CSC(C)C(=O)/C=C/N(C)C (stereo not drawn) | -15.9%
COc1ccc(CCNCC(O)Cn2ccc3ccccc32)cc1OC (stereo not drawn) | 5.51%
COc1cc(CCN=Cc2ccccc2O)c([N+](=O)[O-])cc1OC | -11.4%
COC(=O)C1=C(NNc2ccccc2)CSC1 | 6.31%
CCCCc1c(COC)nc(-c2ccc(Cl)cc2)[nH]c1=O | -10.5%
CCCCNC(=O)OCCSCCS(=O)(=O)c1ccc(Cl)cc1 | -12.4%
CN(C)c1ccc(C=Nc2ccc(S(N)(=O)=O)cc2)cc1 | -3.85%
Cn1ncc(Br)c1NC(=O)C(C)(C)C | 1.4%
CN(C)/C=N/NC(=O)c1nc(-c2cccc(-n3cccc3)c2)no1 | -6.62%
O=C(Nc1ccccc1C(=O)NCc1c(F)cccc1Cl)c1ccccc1Cl | 15.3%
Cc1nc(-c2cccnc2)nc(N2CCCN(Cc3ccc(F)cc3)CC2)c1Cl | -19.4%

Compound | activation
N#Cc1cn(C2CCCCC2)c(=O)[nH]c1=O | 15.6%
O=C1c2ccc3c4c(ccc(c24)C(=O)N1c1ccccc1)C(=O)N(c1ccccc1)C3=O | -6.17%
O=S(=O)(c1ccccc1)c1cc(C(F)(F)F)cc(C(F)(F)F)c1 | 1.62%
CCOC(=O)O/N=C(\N)c1ccc(Cl)cc1 | 3.02%
COc1ccc(/C=C(\NC(=O)c2ccccc2)C(=O)N/N=C/c2ccc3c(c2)OCO3)cc1 | 7.34%
Cn1nc(-c2ccccc2)cc1N | -14.4%
FC(F)(F)C1=CC=NCCN1 | 1.36%
CCOC(=O)N/N=C(\C)c1cccc(NC(C)=O)c1 | 3.43%
NNC(=O)CSc1nnc(-c2ccccc2)n1-c1ccccc1 | 2.03%
N#CCCSc1sc(=S)sc1SCCC#N | 2.11%
NNC(=O)COc1ccc(C2SCCS2)cc1 | -2.77%
S=C(SCc1ncon1)N1CCSCC1 | -1.22%
Clc1ccc(CO/N=C/c2nc3ccccc3s2)cc1 | 87% (active)
S=C(NNC(=S)NC1CC2C=CC1C2)NC1CC2C=CC1C2 (stereo not drawn) | -6.61%
O=C(Nc1ccc(F)cc1OC(F)(F)F)N1CCC(O)CC1 | -2.84%
O=C(O)c1nccnc1C(=O)O | -16.2%
COC(=O)c1ccsc1NC(C)=O | -7.53%
CCOC(=O)c1sc(SCCS(=O)(=O)c2ccc(Cl)cc2)c(C#N)c1-c1ccccc1 | -6.04%
CO/N=C(/C)c1ccc2c(c1)CCO2 | -16.7%
CC(C)c1ccc(NNS(=O)(=O)c2ccc(Cl)c(Cl)c2)cc1 | -3.29%
CCOC(=O)NC(=O)/C(=C/NC(C)C)C(=O)OCC | 22.7%
OC(CNCCNc1nccc(C(F)(F)F)n1)COc1ccc(Cl)c(Cl)c1 (stereo not drawn) | 15.7%

Compound | activation
CSc1nc2c(c(/C=C/c3ccccc3)c1C#N)CCC2 | -18.1%
CCOC(=O)Cc1csc(NC(NC(=O)OCC)(C(F)(F)F)C(F)(F)F)n1 | -11.5%
c1ccc2c(c1)NC(C1Nc3ccccc3O1)O2 (stereo not drawn) | -3.26%
COc1ccc(C2CC(c3cccs3)=Nc3ccccc3S2)c(Cl)c1OC (stereo not drawn) | 1.73%
Cc1ccc(NC(=O)c2ccccc2NC(=O)c2ccccc2)cc1 | -30.9%
Clc1ccc(-c2csc(-c3cnccn3)n2)s1 | 1.06%
O=S(=O)(O)c1ncccn1 | 3.74%
Cc1nc(C)c(-c2ccnc(-c3ccc(Cl)cc3)n2)s1 | -14.5%
CCOC(=O)c1sc2ccccc2c1N | -24.7%
Cc1cc(CNCC(O)C(F)(F)F)no1 (stereo not drawn) | -6.99%
CC(C)S(=O)(=O)/C(C#N)=C/c1ccccc1OC(F)(F)F | -23.8%
CS/C(N)=N/N=C/c1cccs1 | -0.53%
CCOC(=O)C/C(N)=C(\C#N)C(=O)OCC | -0.14%
CC1(C)c2ccccc2-n2c1cc(O)c(-c1ccccc1)c2=O | -11.7%
O=C1COCC(=O)N1c1ccc2c(c1)OCO2 | -5.13%
CCCc1c(C(=O)O)cnn1-c1ccc(Cl)cc1 | -21.8%
O=C(NNC(=S)Nc1ccccc1Cl)c1ccc(OC(F)(F)F)cc1 | 91.2% (active)
CCc1ccc(S(=O)(=O)Nc2ccc(C)c(NS(C)(=O)=O)c2)cc1 | 6.03%
Fc1cccc(Cl)c1CN1CCN(c2ncnc3scc(-c4cccs4)c23)CC1 | 10.1%
Cc1nc(C(F)(F)F)ccc1NC(=O)/C=C\C(=O)O | -31%
Cn1cccc1CNC(=O)c1cc(F)cc2c1OCOC2 | 21.1%
O=C(CCN1CCN(C(c2ccccc2)c2ccccc2)CC1)c1ccccc1 | 1.07%

Compound | activation
O=S(=O)(O)Oc1c[nH]c2ccccc12 | -5.88%
O=C1CC(c2ccccc2)C(=O)N1Cc1cccs1 (stereo not drawn) | 1.62%
Cc1oc(-c2ccc(Cl)cc2)cc1C(=O)N1CCOCC1 | 6.2%
CCCS(=O)(=O)c1csc(C(=O)OC)c1N/N=C/c1cccs1 | -27.2%
COC(=O)C1=C(c2ccccc2)C(c2ccccc2)=C(C(=O)OC)C1=O | 6.63%
N#Cc1ccc(N2CCSCC2)cc1[N+](=O)[O-] | -27.1%
OC1(C#Cc2ccccc2)CCN(Cc2ccccc2)CC1 | -10.7%
COCn1nnc2ccccc21 | 1.03%
CCOC(=O)c1cc(C)nc(Sc2ccccc2NC(=O)Nc2ccc(Cl)cc2)c1C#N | -5.59%
O=C(Nc1ccc(OCc2ccccc2)cc1)OCC1CN(Cc2ccccc2)CCO1 (stereo not drawn) | 43.9%
CN1CCN(c2ccc(NC(=O)c3ccccc3)cc2)CC1 | 15.7%
Cn1c(=O)c(C#N)cn(-c2ccccc2)c1=O | -15.9%
COc1ccc2c(c1)CCCC2=Nc1ccccc1C(F)(F)F | 76.9%
COc1cc(-c2n[nH]c(=S)n2Cc2ccccc2)cc(OC)c1OC | -18.1%
CC1(C)C=Cc2cc(-c3noc(-c4ccccc4)n3)ccc2O1 | 96.3% (active)
NC(=O)c1sccc1Br | -10.4%
COC(=O)c1cc(C(N)=O)c(SC)s1 | -10.8%
CSc1nc(N)n(-c2ccccc2)n1 | 5.77%
COc1ccc(NC(NC(=O)c2ccc(OC)cc2)(C(F)(F)F)C(F)(F)F)cc1 | 4.17%
Cc1nn(S(=O)(=O)c2ccc(Cl)cc2)cc1-c1ccccc1 | -1.3%
O=C(CNC(=O)c1ccccc1F)c1ccc(Br)cc1 | 84.7% (active)
O=C(O)c1ccccc1Nc1ccccc1F | 2.49%

Compound | activation
O=C(c1ccc(F)cc1)C1CCN(Cc2cn[nH]c2-c2ccccc2)CC1 | -8.25%
COC(=O)c1ccccc1NC(=S)NNC(=O)c1ccc([N+](=O)[O-])cc1 | -4.53%
OC(COc1ccc(F)cc1)(c1ccccc1)c1ccccc1 | -25.6%
Cc1noc(C)c1C(=O)N1CCOCC1 | -1.85%
CC1(NC(=O)OCc2ccccc2)CC1NC(=O)OCc1ccccc1 (stereo not drawn) | 11.9%
CCOc1ccc(NC(=S)N2CCC(c3ccccc3OC)CC2)cc1 | -5.17%
CC(C)N(C(=O)c1ccc(-c2ccccc2F)cc1)C(C)C | 5.33%
O=C(/C(=N\N=C\c1ccc2c(c1)OCO2)c1ccccc1)c1ccccc1 | 101% (active)
O/N=C(\c1ccccc1)c1ccccn1 | -7.69%
O=C(NCc1cccnc1)c1ccccc1NC(=O)c1c(F)cccc1F | 10.3%
O=c1oc2c3ccccc3c3oc(=O)sc3c2s1 | 11%
O=C(NC1Cc2ccccc2C1)c1nnc(-c2ccccc2)o1 | 62.1%
CNC(=O)c1ccccc1Sc1ccccc1C(=O)NC | -10.2%
CC1=C(C(=O)O)N2C(=O)[C@H](NC(=O)[C@@H](N)c3ccccc3)C2SC1 (stereo partly drawn) | 8.53%
Cc1[nH]ncc1S(=O)(=O)c1ccc(Cl)cc1 | 2.45%
O=c1c2c(nc3nc[nH]n13)CCC2 | 1.21%
Cc1cc(C(F)(F)F)nc2c(-c3noc(-c4ccccc4)n3)cnn12 | 23.9%
CC(=O)c1ccc(NC(=O)OC2CCSC2)cc1 (stereo not drawn) | -3.04%
CC(C)(C)C(=O)Nc1c(Br)c(C2CC2)nn1-c1ccccc1 | 4.11%
CC1(C)CC(=O)C(N=Nc2c(F)cccc2F)=C(O)C1 | 7.55%
